# Measurements from PubChem BioAssay.
# Values without a mark were called inactive. For part of these data: Results with a measured potency or affinity are listed apart. The source made the active and inactive calls. Unless noted, no rule for the calls is given here.
# What was measured:
# [1] = antimalarial activity against Dd2 strain (AID 2302;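 active = growth inhibition above 50% at the single 2 µM test dose, taken to imply half-maximal potency below 2 µM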;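 also: 0% = DMSO untreated growth and 100% = chloroquine plus artemisinin killed control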); settings: P. falciparum Dd2 in RBCs, LDH growth readout, 72 h; at 2 µM; hits give high values
# [2] = HepG2 cytotoxicity, primary screen, cytotoxicity control for P. falciparum antimalarial project, cell-based, ATP luminescence (AID 2303;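 active = inhibition above 50%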;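 also: 0% = DMSO wells and 100% = digitonin-killed cells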); settings: HepG2 viability, 24-48 h, at 10 µM, hits give high values
# [3] = biological target: L-lactate dehydrogenase (Plasmodium falciparum (isolate CDC / Honduras)) (UniProt Q27743); test: PfLDH activity inhibition – cell lysate, 3D7 strain, counter-screen for P. falciparum growth inhibition project (AID 2304);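 also: 0% = vehicle and 100% = reference inhibitor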; settings: P. falciparum 3D7 crude extract, LDH APAD/NBT absorbance; at 2 µM; hits give high values
# L-lactate dehydrogenase (Plasmodium falciparum (isolate CDC / Honduras)), sequence (Q27743 whole entry, looked up): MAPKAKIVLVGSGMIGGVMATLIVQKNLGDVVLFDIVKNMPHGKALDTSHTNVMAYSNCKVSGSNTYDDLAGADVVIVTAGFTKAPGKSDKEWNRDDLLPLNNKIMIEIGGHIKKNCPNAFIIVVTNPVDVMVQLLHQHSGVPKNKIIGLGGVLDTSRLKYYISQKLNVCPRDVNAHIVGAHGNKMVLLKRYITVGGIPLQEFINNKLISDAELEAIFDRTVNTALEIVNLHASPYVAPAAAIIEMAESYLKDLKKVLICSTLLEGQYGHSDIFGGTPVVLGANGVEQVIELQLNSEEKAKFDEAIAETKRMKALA
# [4] = inhibition of 3D7 malaria parasite growth – strain 3D7 (AID 2306);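 also: 0% = DMSO wells and 100% = chloroquine plus artemisinin control wells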; settings: P. falciparum 3D7 erythrocytic growth, LDH absorbance, 72 h; at 2 µM; hits give high values
# [5] = biological target: Calcium-dependent protein kinase 1 (Plasmodium falciparum (isolate 3D7)) (UniProt P62344); test: PfCDPK1 kinase inhibitors, biochemical, TCAMS library (AID 1159585; cut-off not given, nearly all actives have IC50 up to about 0.98 µM;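 also: inhibitors leave more ATP so luminescence rises with inhibition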); settings: recombinant PfCDPK1, Kinase-Glo ATP depletion luminescence
# Calcium-dependent protein kinase 1 (Plasmodium falciparum (isolate 3D7)), sequence (P62344 whole entry, looked up): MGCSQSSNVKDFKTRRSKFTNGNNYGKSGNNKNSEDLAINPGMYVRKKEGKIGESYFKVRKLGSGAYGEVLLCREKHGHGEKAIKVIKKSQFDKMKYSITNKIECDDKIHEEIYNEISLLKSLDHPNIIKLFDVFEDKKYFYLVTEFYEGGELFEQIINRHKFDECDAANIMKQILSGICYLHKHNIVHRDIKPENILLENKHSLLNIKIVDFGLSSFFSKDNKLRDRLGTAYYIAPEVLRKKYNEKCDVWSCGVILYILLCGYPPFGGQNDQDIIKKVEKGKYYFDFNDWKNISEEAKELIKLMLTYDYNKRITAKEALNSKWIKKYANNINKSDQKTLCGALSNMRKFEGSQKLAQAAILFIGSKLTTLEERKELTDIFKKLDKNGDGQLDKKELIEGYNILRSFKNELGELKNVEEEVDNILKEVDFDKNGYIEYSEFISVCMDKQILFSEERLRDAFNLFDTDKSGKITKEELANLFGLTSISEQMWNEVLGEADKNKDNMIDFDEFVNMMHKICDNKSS
# [6] = biological target: Plasmodium falciparum protein kinase 6 (PK6, PF3D7_1337100) (UniProt Q8IDW1); test: PfPK6 kinase inhibitors, biochemical, TCAMS library (AID 1159586); settings: recombinant PfPK6, Kinase-Glo ATP depletion luminescence
# Plasmodium falciparum protein kinase 6 (PK6, PF3D7_1337100), sequence (Q8IDW1 1-305): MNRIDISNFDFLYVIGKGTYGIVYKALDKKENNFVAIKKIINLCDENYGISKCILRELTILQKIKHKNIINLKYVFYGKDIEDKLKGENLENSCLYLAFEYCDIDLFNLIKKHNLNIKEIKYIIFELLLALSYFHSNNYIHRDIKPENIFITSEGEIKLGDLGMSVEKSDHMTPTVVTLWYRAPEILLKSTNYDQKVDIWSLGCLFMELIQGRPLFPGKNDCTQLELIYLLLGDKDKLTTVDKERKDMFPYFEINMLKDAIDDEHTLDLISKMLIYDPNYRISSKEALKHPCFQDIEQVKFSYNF
# [7] = biological target: Protein kinase 7 (PK7), Plasmodium falciparum 3D7 (PF3D7_0213400) (UniProt Q7YTF7); test: inhibition of Plasmodium PK7 catalytic activity – biochemical, TCAMS antimalarial set, Kinase-Glo luminescence (AID 1159587); settings: recombinant PfPK7, Kinase-Glo ATP depletion luminescence
# Protein kinase 7 (PK7), Plasmodium falciparum 3D7 (PF3D7_0213400), sequence (Q7YTF7 1-343): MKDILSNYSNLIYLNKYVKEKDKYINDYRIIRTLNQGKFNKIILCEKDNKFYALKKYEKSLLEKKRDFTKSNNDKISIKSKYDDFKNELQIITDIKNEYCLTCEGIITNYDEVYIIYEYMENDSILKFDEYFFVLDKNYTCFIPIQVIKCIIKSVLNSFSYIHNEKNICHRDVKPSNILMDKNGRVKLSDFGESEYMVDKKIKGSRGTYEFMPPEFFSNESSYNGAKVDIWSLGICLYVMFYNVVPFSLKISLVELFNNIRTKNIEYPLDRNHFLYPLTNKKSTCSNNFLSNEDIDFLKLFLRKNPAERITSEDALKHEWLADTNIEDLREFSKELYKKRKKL
# [8] = biological target: Calcium-dependent protein kinase 4 (Plasmodium falciparum (isolate 3D7)) (UniProt Q8IBS5); test: PfCDPK4 kinase inhibitors, biochemical, TCAMS library (AID 1159588; cut-off not given, nearly all actives have IC50 up to about 0.91 µM); settings: recombinant PfCDPK4, Kinase-Glo ATP depletion luminescence
# Calcium-dependent protein kinase 4 (Plasmodium falciparum (isolate 3D7)), sequence (Q8IBS5 whole entry, looked up): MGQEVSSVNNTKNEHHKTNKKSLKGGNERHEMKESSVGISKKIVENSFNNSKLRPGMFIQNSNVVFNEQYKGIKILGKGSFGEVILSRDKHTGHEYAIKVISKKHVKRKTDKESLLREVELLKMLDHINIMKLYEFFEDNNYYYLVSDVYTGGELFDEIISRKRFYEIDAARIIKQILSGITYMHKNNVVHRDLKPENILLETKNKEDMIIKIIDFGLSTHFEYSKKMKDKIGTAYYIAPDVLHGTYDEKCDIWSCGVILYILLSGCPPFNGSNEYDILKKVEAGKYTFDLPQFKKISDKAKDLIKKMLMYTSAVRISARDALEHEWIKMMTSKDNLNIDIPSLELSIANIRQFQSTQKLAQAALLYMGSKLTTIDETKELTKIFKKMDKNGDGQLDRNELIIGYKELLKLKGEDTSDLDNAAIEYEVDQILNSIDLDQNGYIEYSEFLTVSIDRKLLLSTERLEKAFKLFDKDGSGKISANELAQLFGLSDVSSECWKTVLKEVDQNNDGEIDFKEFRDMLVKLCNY
SMILES,growth inhibition [1],inhibition [2],inhibition [3],growth inhibition [4],outcome [5],outcome [6],outcome [7],outcome [8]
CCCc1nc2c(N3CCCN(C(=O)NC4CCCCC4)CC3)cccc2n1Cc1ccccn1,10%,10%,5%,89% (active),inactive,inactive,inactive,inactive
O=C1COc2ccc(CNC3CCC(O)(CCc4ccnc5cc6c(cc45)OCCO6)CC3)nc2N1 (configuration not stated),-1%,-5%,-6%,92% (active),inactive,inactive,inactive,inactive
Cc1ccc(Nc2nccc(Nc3ccc4c(C)[nH]nc4c3)n2)cc1F,1%,6%,4%,95% (active),inactive,inactive,inactive,inactive
CCCCn1c(SC(C)C)nc2c(c1=O)C1(CCCCC1)Cc1ccccc1-2,60% (active),1%,-2%,99% (active),inactive,inactive,inactive,inactive
O=C(NCCCCN1CCC(c2ccc3c(c2OCc2ccccn2)CCCC3)CC1)c1ccc(NC(=O)c2ccc(Cl)cc2)cc1,70% (active),31%,-3%,101% (active),inactive,inactive,inactive,inactive
CCCN=CNc1cc(-c2csc(N=C(N)N)n2)cc([N+](=O)[O-])c1,1%,12%,-3%,91% (active),inactive,inactive,inactive,inactive
COc1ccc(OC)c(-c2cccc(-c3cccc(NC(=O)c4ccc([N+](=O)[O-])o4)c3)n2)c1,97% (active),75% (active),-7%,98% (active),inactive,inactive,inactive,inactive
CC(C)[C@H](NC(=O)c1ccc(O)c(-c2ccc(Cl)c(Cl)c2)c1)C(=O)NCCN1CCOCC1,44%,-4%,-1%,95% (active),inactive,inactive,inactive,inactive
CN(C)C(CNC(=O)c1cc(-c2ccncc2)c(-c2ccc(NC(=O)Nc3cccc(F)c3)cc2)o1)c1ccccc1 (configuration not stated),99% (active),11%,3%,100% (active),inactive,inactive,inactive,inactive
CC(C)C[C@H](NC(=O)c1ccc(OCCN2CCOCC2)cc1)C(=O)NC(/C=N/N1CCCC1=O)C(C)C (some centres not stated),81% (active),3%,-2%,90% (active),inactive,inactive,inactive,inactive
CC[C@H](N=C(Nc1ccc(-c2ccccc2)cc1)Nc1ccc(C#N)cc1O)c1ccccc1,97% (active),-6%,4%,99% (active),inactive,inactive,inactive,inactive
COc1cccc(-c2[nH]c3ccccc3c2CN2CCC(c3c(C)cccc3C)CC2)c1,24%,32%,3%,99% (active),inactive,inactive,inactive,inactive
Cc1cc2nc(-c3ccc(/C=C/C(=O)NC4CCCCC4)cc3)[nH]c2cc1C,10%,9%,2%,93% (active),inactive,inactive,inactive,inactive
Cc1cc(N2CCCC2)nc(Nc2ccc(NC(=O)c3ccccc3C)cc2)n1,40%,22%,2%,100% (active),inactive,inactive,inactive,inactive
O=C(Nc1cccc(-c2nn3ccccc3c2-c2ccnc(Nc3cccc(C(F)(F)F)c3)n2)c1)c1c(F)cccc1F,91% (active),43%,-2%,97% (active),inactive,inactive,inactive,inactive
COc1ccc2nc(C)cc(NN=Cc3ccc([N+](=O)[O-])o3)c2c1,100% (active),18%,-5%,100% (active),inactive,inactive,inactive,inactive
CCCCCN=C(N)c1ccc(OCCCCCOc2ccc(C(N)=NCCCCC)cc2)cc1,98% (active),3%,6%,99% (active),inactive,inactive,inactive,inactive
c1cn(CCCNc2ncc(-c3ccsc3)c(-c3nccs3)n2)cn1,51% (active),-11%,-4%,94% (active),inactive,inactive,inactive,inactive
O=C(Nc1ccc2oc(-c3ccc(Cl)cc3Cl)nc2c1)c1ccc([N+](=O)[O-])o1,78% (active),39%,3%,95% (active),inactive,inactive,inactive,inactive
Cc1nc(SCC(=O)N2CCCC2=O)c2c(C)c(C)sc2n1,0%,45%,2%,96% (active),inactive,inactive,inactive,inactive

SMILES,growth inhibition [1],inhibition [2],inhibition [3],growth inhibition [4],outcome [5],outcome [6],outcome [7],outcome [8]
CN1CCCN(Cc2cccc(-c3cccc(NC(=O)c4cccc(Cl)c4)c3)c2)CC1,20%,17%,-4%,96% (active),inactive,inactive,inactive,inactive
CCCc1c(Cl)cc(CNCCCNc2nc3ccncc3[nH]2)cc1Cl,-5%,23%,-5%,98% (active),inactive,inactive,inactive,inactive
CN(C)Cc1cccc(-c2ccc(NC(=O)c3ccc4c(=O)n(C5CCCCC5)cnc4c3)cc2)c1,53% (active),92% (active),-3%,96% (active),inactive,inactive,inactive,inactive
CCN(CCCN1CCCCC1)c1cc(C)nc(Nc2ccc(C)cc2)n1,10%,17%,-1%,101% (active),inactive,inactive,inactive,inactive
CCOC(=O)c1ccc(-c2cnoc2-c2cc(CC)c(OC)cc2O)o1,97% (active),12%,1%,101% (active),inactive,inactive,inactive,inactive
O=C(Nc1ccccc1Cc1ccccc1)c1ccccc1C(F)(F)F,85% (active),0%,3%,99% (active),inactive,inactive,inactive,inactive
CCN1CCN(c2cc(C)c3cc(NC(=O)c4ccc(OC)c([N+](=O)[O-])c4)ccc3n2)CC1,93% (active),25%,0%,100% (active),inactive,inactive,inactive,inactive
CCCC(=O)Nc1ccc(OCCN(Cc2ccccc2OC(F)(F)F)c2ccc(C(F)(F)F)c(C#N)c2)cc1,97% (active),-11%,-1%,85% (active),inactive,inactive,inactive,inactive
O=C(Nc1ccc(Cn2nc(Cl)c(N3CCCNCC3)cc2=O)cc1)c1ccc(-c2ccccc2)cc1,35%,93% (active),0%,87% (active),inactive,inactive,inactive,inactive
N[C@@H](Cc1cc(I)c(Oc2ccc(O)c(Cl)c2)c(I)c1)C(=O)O,-3%,-4%,-2%,96% (active),inactive,inactive,inactive,inactive
CCc1cc2c(=O)c(-c3nc(C)cs3)c([C@H](N)Cc3ccc(O)cc3)oc2cc1O,19%,11%,1%,101% (active),inactive,inactive,inactive,inactive
CC(=O)NC1=NC(C)(C)N(OCc2ccc(Cl)c(Cl)c2)C(NC(C)=O)=N1,97% (active),68% (active),-5%,94% (active),inactive,inactive,inactive,inactive
N#Cc1ccc(N2CCN(Cc3ccc(-c4ccc(-c5nc6ccc(F)cc6[nH]5)s4)cc3)CC2)nc1,78% (active),12%,3%,100% (active),inactive,inactive,inactive,inactive
Oc1cc2c(cc1CN1CCN(Cc3ccccc3F)CC1)CCC2,94% (active),2%,-3%,98% (active),inactive,inactive,inactive,inactive
CCCCCCn1c(Sc2ccc(C#N)c([N+](=O)[O-])c2)nnc1-c1ccc(OC)cc1,51% (active),19%,2%,95% (active),inactive,inactive,inactive,inactive
O=C(Nc1ccc(CCNC2=NCCN2)cc1)Nc1ccc(CCNC2=NCCN2)cc1,66% (active),6%,4%,90% (active),inactive,inactive,inactive,inactive
COc1ccc(CN(C)CCCc2ccc(NC(=O)c3cccc4c(=O)c5ccccc5[nH]c34)cc2)cc1OC,54% (active),77% (active),-1%,99% (active),inactive,inactive,inactive,inactive
CN1CCC(c2csc3ccc(NC(=O)Nc4ccc(-c5ccncc5)c5ccccc45)cc23)CC1,71% (active),8%,0%,98% (active),inactive,inactive,inactive,inactive
CC(C)CN1C(=O)c2ccc(C(=O)Nc3nccs3)cc2C1=O,0%,3%,1%,89% (active),inactive,inactive,inactive,inactive
